# Reference: PubChem BioAssay AID1159580 (chemical genetic matrix, 2015)
# Out of some 5,500 compounds screened, about 2,000 (36%) were called active. Not shown: some 18% with an inconclusive outcome. The list shows a part of the results. Values without a mark were called inactive. No stated cut-off is given here; in the data, active means normalized growth mostly below about 0.91 (no sharp cut-off); inconclusive means no clear call, values can overlap the other calls; inactive means mostly above about 0.92.
# Assay: chemical genetic growth profiling, strain panel (AID 1159580);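 further: tested at 20 µM; growth read once vehicle control cultures reached saturation at 30 °C; 1 = growth at the plate median or of vehicle wells; lower values mean less growth of the strain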
# Conditions: growth OD
# [1] = S. cerevisiae deletion strains, locus YAL040C, strain CLN3, hits give low values
# [2] = S. cerevisiae deletion strains, locus YCL061C, strain MRC1 (second series), hits give low values
# [3] = S. cerevisiae deletion strains, locus YDR363W, strain ESC2, hits give low values
# [4] = S. cerevisiae deletion strains, locus YER002W, strain NOP16, hits give low values
# [5] = S. cerevisiae deletion strains, locus YJR075W, strain HOC1, hits give low values
# [6] = S. cerevisiae deletion strains, locus YMR263W, strain SAP30, hits give low values
# [7] = S. cerevisiae deletion strains, locus YMR307W, strain GAS1, hits give low values
# [8] = S. cerevisiae deletion strains, locus YNL153C, strain GIM3, hits give low values
# [9] = S. cerevisiae deletion strains, locus YNL175C, strain NOP13, hits give low values
# [10] = S. cerevisiae deletion strains, locus YNL197C, strain WHI3, hits give low values
# [11] = S. cerevisiae deletion strains, locus YNL224C, strain SQS1, hits give low values
# [12] = S. cerevisiae deletion strains, locus YOR083W, strain WHI5 (second series), hits give low values
# [13] = S. cerevisiae deletion strains, locus YPL241C, strain CIN2, hits give low values
# [14] = S. cerevisiae deletion strains, locus YAL013W, strain DEP1, hits give low values
# [15] = S. cerevisiae deletion strains, locus YBR229C, strain ROT2, hits give low values
# [16] = S. cerevisiae deletion strains, locus YDL101C, strain DUN1, hits give low values
# [17] = S. cerevisiae deletion strains, locus YDR150W, strain NUM1, hits give low values
# [18] = S. cerevisiae deletion strains, locus YEL061C, strain CIN8, hits give low values
# [19] = S. cerevisiae deletion strains, locus YGR078C, strain PAC10, hits give low values
# [20] = S. cerevisiae deletion strains, locus YHR030C, strain SLT2, hits give low values
# [21] = S. cerevisiae deletion strains, locus YHR087W, strain rtc3, hits give low values
# [22] = S. cerevisiae deletion strains, locus YJR043C, strain POL32, hits give low values
# [23] = S. cerevisiae deletion strains, locus YLR039C, strain RIC1, hits give low values
# [24] = S. cerevisiae deletion strains, locus YLR058C, strain SHM2 (second series), hits give low values
# [25] = S. cerevisiae deletion strains, locus YLR085C, strain ARP6, hits give low values
# [26] = S. cerevisiae deletion strains, locus YLR262C, strain YPT6, hits give low values
# [27] = S. cerevisiae deletion strains, locus YML094W, strain GIM5, hits give low values
# [28] = S. cerevisiae deletion strains, locus YMR219W, strain ESC1, hits give low values
# [29] = S. cerevisiae deletion strains, locus YNL298W, strain CLA4 (second series), hits give low values
# [30] = S. cerevisiae deletion strains, locus YNL322C, strain KRE1, hits give low values
# [31] = S. cerevisiae deletion strains, locus YNR030W, strain Alg12, hits give low values
# [32] = S. cerevisiae deletion strains, locus YPL055C, strain LGE1, hits give low values
# [33] = S. cerevisiae deletion strains, locus YPR135W, strain CTF4, hits give low values
# [34] = S. cerevisiae strains, strain wild type, hits give low values
smiles,measurement,setting,value
O=S(=O)(O)C1CCNCC1,normalized growth,[1],0.981
same,normalized growth,[2],1
same,normalized growth,[3],0.943
same,normalized growth,[4],1
same,normalized growth,[5],1.01
same,normalized growth,[6],0.997
same,normalized growth,[7],0.991
same,normalized growth,[8],1.02
same,normalized growth,[9],0.995
same,normalized growth,[10],0.995
same,normalized growth,[11],0.995
same,normalized growth,[12],0.993
same,normalized growth,[13],1
CN1CCN(C=Nc2ncc(C(F)(F)F)cc2Cl)CC1,normalized growth,[14],0.986
same,normalized growth,[15],1.02
same,normalized growth,[16],0.946
same,normalized growth,[17],0.974
same,normalized growth,[18],1.01
same,normalized growth,[19],0.984
same,normalized growth,[20],0.957
same,normalized growth,[21],1.07
same,normalized growth,"S. cerevisiae deletion strains, locus YJL187C, strain SWE1, hits give low values",1
same,normalized growth,[22],0.996
same,normalized growth,[5],0.989
same,normalized growth,[23],0.976
same,normalized growth,[24],0.996
same,normalized growth,[25],0.949
same,normalized growth,[26],0.995
same,normalized growth,[27],1.01
same,normalized growth,[28],1
same,normalized growth,[6],0.999
same,normalized growth,[7],1.01
same,normalized growth,[8],0.991
same,normalized growth,[29],0.975
same,normalized growth,[30],0.978
same,normalized growth,[31],1.02
same,normalized growth,"S. cerevisiae deletion strains, locus YOL006C, strain TOP1, hits give low values",0.988
same,normalized growth,[32],1.04
same,normalized growth,[13],0.994
same,normalized growth,[33],0.927
same,normalized growth,[34],0.991
CN(/N=C\c1ccccc1)c1ncc(C(F)(F)F)cc1Cl,normalized growth,[14],0.975
same,normalized growth,[15],0.949
same,normalized growth,"S. cerevisiae deletion strains, locus YCL061C, strain MRC1, hits give low values",0.989
same,normalized growth,[16],0.96
same,normalized growth,"S. cerevisiae deletion strains, locus YDL134C, strain PPH21, hits give low values",0.988
same,normalized growth,[17],0.897
same,normalized growth,[18],0.938
same,normalized growth,[19],0.934
same,normalized growth,[20],0.392 (active)
same,normalized growth,[21],0.905 (active)
same,normalized growth,[22],0.99
same,normalized growth,[5],0.921
same,normalized growth,[23],0.89
same,normalized growth,[24],0.953
same,normalized growth,[25],0.775 (active)
same,normalized growth,[26],0.88
same,normalized growth,[27],0.929
same,normalized growth,[28],0.978
same,normalized growth,[6],0.99
same,normalized growth,[8],0.984
same,normalized growth,[29],0.949
same,normalized growth,[30],0.974
same,normalized growth,[31],0.89
same,normalized growth,[32],0.901
same,normalized growth,[13],1.02
same,normalized growth,[33],0.907
same,normalized growth,[34],0.98
CN(C(=O)CCCOc1ccc2[nH]c(=O)ccc2c1)C1CCCCC1,normalized growth,[14],1.01
same,normalized growth,[1],0.998
same,normalized growth,[2],0.998
same,normalized growth,[17],0.99
same,normalized growth,[3],1
same,normalized growth,[4],0.989
same,normalized growth,[6],0.989
same,normalized growth,[7],1.01
same,normalized growth,[9],1.01
same,normalized growth,[10],1.02
same,normalized growth,[11],0.989
same,normalized growth,[12],0.993
same,normalized growth,[32],1
same,normalized growth,[13],0.999
